Most compounds without a hit are left out; they make up all but 10% or so of the library.
GLS inh: inhibitors of human glutaminase (GLS) | O94925 | GLS enzymatic activity, qHTS titration | Potency, µM (doses to about 45.5 µM), hits mostly inhibitors | 0.21% of 410,000 active
Target sequence (O94925 whole entry, looked up): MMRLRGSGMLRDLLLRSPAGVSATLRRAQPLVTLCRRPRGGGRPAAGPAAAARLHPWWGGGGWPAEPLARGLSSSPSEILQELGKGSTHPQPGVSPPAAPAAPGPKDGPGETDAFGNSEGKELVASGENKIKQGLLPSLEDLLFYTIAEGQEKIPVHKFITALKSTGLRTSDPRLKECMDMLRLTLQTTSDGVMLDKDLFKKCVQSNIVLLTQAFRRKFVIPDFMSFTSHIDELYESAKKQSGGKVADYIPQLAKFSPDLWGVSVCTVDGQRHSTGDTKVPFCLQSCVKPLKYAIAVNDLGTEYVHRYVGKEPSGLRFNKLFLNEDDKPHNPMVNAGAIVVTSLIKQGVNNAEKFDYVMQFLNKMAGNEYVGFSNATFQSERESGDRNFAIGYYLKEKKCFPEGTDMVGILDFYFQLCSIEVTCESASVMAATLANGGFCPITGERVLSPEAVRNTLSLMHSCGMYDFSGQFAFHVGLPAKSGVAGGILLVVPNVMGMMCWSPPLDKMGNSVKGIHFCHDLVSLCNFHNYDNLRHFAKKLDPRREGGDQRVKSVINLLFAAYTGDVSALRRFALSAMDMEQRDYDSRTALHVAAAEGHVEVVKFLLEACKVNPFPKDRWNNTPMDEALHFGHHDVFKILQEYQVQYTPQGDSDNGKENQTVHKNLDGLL
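Enzyme dispensed in phosphate buffer (45 mM, pH 8.2, 0.02% Tween-20), compounds pinned in, then 1 mM L-glutamine solution and the glutamate oxidase–HRP–Amplex Red mix added; fluorescence read immediately and again after 30 min at room temperature.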
JMJD2A Tudor inh: blocks the human JMJD2A Tudor domain. Potency, µM (top dose mostly 114 µM), actives largely listed as inhibitors. AID 504339. 4.4% of 390,000 active. O75164. AlphaScreen JMJD2A-Tudor / H3K4me3 peptide binding; further: nearly all actives have a fitted effect of over 50% in size
HP1b binding inh: HP1-beta chromodomain-methylated histone interaction inhibition | AlphaScreen HP1-beta / biotin-H3K9me3 peptide binding | Potency, µM (highest dose often 114 µM), usual class: inhibitors | 0.56% of 390,000 active | AID 540317; further: nearly all actives have a fitted effect of over 70% in size
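HP1-beta protein (50 nM final) preincubated 30 min at room temperature with biotinylated H3(1-18)K9me3 peptide (50 nM) in PBS pH 7.4, 0.01% Tween-20, then compound added for 30 min. AlphaScreen streptavidin donor/nickel chelate acceptor beads (10 ug/mL final), 30 min dark, luminescence read.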
G9a inh: G9a (human) methyltransferase inhibition. G9a H3K9 monomethylation, AlphaScreen, 2 h. Potency, µM (doses to about 102 µM), most hits filed as inhibitors. 8.8% of 350,000 active. AID 504332; further: nearly all actives have a fitted effect of over 75% in size
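G9a (20 nM) preincubated 15 min RT with compounds, then 500 nM biotinylated H3K9 peptide and 20 uM SAM added; 2 h RT reaction. Monomethyl-H3K9 product detected by AlphaScreen with anti-H3K9me1 antibody, streptavidin donor and anti-rabbit IgG acceptor beads.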
BAZ2B block: blocks human BAZ2B. Q9UIF8. AlphaScreen BAZ2B-H3K14Ac peptide displacement. Potency, µM (titrated, usually from 114 µM), actives largely listed as inhibitors. 4.4% of 360,000 active. AID 504333; further: nearly all actives have a fitted effect of over 60% in size
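BAZ2B (50 nM) with biotin-H3(5-23)K14Ac peptide (50 nM) in PBS pH 7.4, 0.01% Tween-20, preformed 30 min, then compound 30 min at room temperature; top concentration 110uM. AlphaScreen streptavidin donor/nickel chelate acceptor beads (10 ug/mL final), 20 min dark, signal read.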
Hits are given with their value; . = inactive; ? = inconclusive; / = not tested or not shown; [ ] = remark or other dose. The call rests on the fitted dose curve; in most records, active means well fitted curve in the direction sought with a large enough effect; inconclusive means small, poorly fitted or top-dose-only effect, or another doubt; inactive means no such curve, though single readings can be large; an effect the other way counts as inactive or inconclusive.

SMILES	GLS inh	JMJD2A Tudor inh	HP1b binding inh	G9a inh	BAZ2B block
COc1ccc(-n2c(O)c(/C=N/NS(=O)(=O)c3ccc(C)cc3)c3ccccc3c2=O)cc1OC	.	?	.	11.2µM	?
COc1ccc(-c2cc(=O)oc3cc(OCC(=O)NCc4ccccn4)ccc23)cc1	.	.	.	.	.
Cc1cc(N2CCN(C)CC2)nc2ccc(NC(=S)NCCC(C)C)cc12	.	?	.	50µM	?
CC(C)c1nnc2c(N(C)S(=O)(=O)c3ccccc3)nc3ccccc3n12	.	.	.	.	.
C#CCOCCOCCOCCNc1nc(N2CCN(C(=O)[C@H](CCC(=O)O)n3cc(C(N)CO)nn3)CC2)nc(N2CCN(C(=O)[C@H](CCC(=O)O)n3cc(C(N)CO)nn3)CC2)n1 (stereo partly specified)	/	/	/	?	14µM
Cc1cc2c(s1)c1cnn(Cc3c(Cl)cccc3Cl)c(=O)c1n2C	/	.	/	/	/
CC(=O)O[C@@]1(C(C)=O)CCC2C3CC(C)C4=CC(=O)CC[C@@]4(C)C3CC[C@]21C (stereo partly specified)	.	/	/	.[2.33 µM]	/
COc1ccc(-n2nnnc2C(c2ccccc2)N2CCN(C/C=C/c3ccccc3)CC2)cc1 (stereo unspecified)	.	/	/	/	/
O=C(NCCCN1CCCC1)c1ccc(CS(=O)(=O)c2ccc(Br)cc2)o1	.	.	.	56µM	.
CCN1CCN(S(=O)(=O)c2ccc(Cl)c(C(=O)Nc3ccccc3N3CCCCC3)c2)CC1	.	?	.	40µM	.
COC(=O)CCCCCN1C(=O)NC(C2CC2)C(C(=O)OCc2ccccc2)=C1C (stereo unspecified)	.	.	.	/	/
CC(C)=C1C(=O)NN(c2ccc(C)c(Cl)c2)C1=O	.	.	.	8.9µM	?
CCC12CC3CC(C1)CC(C(=O)Nc1nn[nH]n1)(C3)C2	.	25.1µM	.	20µM	?
CC(C)C(=O)Nc1ccc2nc(SCC(=O)N3CCc4ccccc43)sc2c1	.	.	.	.	.
Clc1ccccc1N1CCN(Cc2ccco2)CC1	.	.	.	/	.
O=C(CN1CCCCCC1)N/N=C/c1cccc(Cl)c1	.	79µM	.	?	50µM
C/C(CCN1CCc2nc(-c3ccccc3)c(-c3ccccc3)cc2C1)=N\O[C@@H](C)c1cn([C@H](CO)Cc2ccccc2)nn1	/	/	/	44.7µM	?
Cc1ccn2c(Nc3ccc(C(C)C)cc3)c(-c3cccnc3)nc2c1	.	.	.	.	.
Cn1nccc1C(=O)Nc1ccc2c(c1)OCO2	.	.	.	.	.
Cc1ccc(C(=O)NC(c2ccco2)c2cc(Cl)c3cccnc3c2O)cc1 (stereo unspecified)	/	.	/	/	/
COc1ccc(NC(=O)C2c3ccccc3OCC(=O)N2C2CC2)cc1 (stereo unspecified)	.	/	/	/	/
O=c1/c(=C/c2ccccn2)sc2n1CN(c1ccccc1)CN=2	.	.[11.4 µM]	.	50.1µM	.
C#CCOCCOCCOCCNc1nc(N2CCN(C(=O)CCCCCCCCCCNC(=O)Cn3cc(C[C@@H](C)O)nn3)CC2)nc(N2CCN(C(=O)CCCCCCCCCCNC(=O)[C@H](CCCCN)n3cc(C[C@@H](C)CC)nn3)CC2)n1	?	79.4µM	?	.[12.7 µM]	?
O=c1cc(CN2CCN(c3ccc(O)cc3)CC2)nc2scc(-c3ccccc3)n12	?	.	?	10µM	.
COc1ccc(/C=C2\Sc3ccc(C(=O)NCCN4CCCCCC4)cc3N(C)C2=O)cc1	.	?	.	22µM	?
SMILES	GLS inh	JMJD2A Tudor inh	HP1b binding inh	G9a inh	BAZ2B block
COc1ccc(COc2cc(-c3cccc(OC)c3)nc3ccc(NC(=O)c4cccnc4)cc23)cc1	.	?	.	50µM	.
COc1ccc(/C=C2\SC(=S)N(CCC(=O)Nc3ccccc3C(=O)O)C2=O)cc1	.	?	?	71µM	?
Cc1cc(NS(=O)(=O)c2ccc(NC(=O)COc3ccc(Br)cc3)cc2)nc(C)n1	?	20µM	.	/	.
COc1ccccc1-c1cccc(-c2nc(C(=O)Nc3nccs3)cc3c2[C@@H](CCO)N(C(=O)CC2CC2)C3)c1	.	/	/	/	/
Cc1[nH]n(-c2ccccc2)c(=O)c1N=Nc1ccc(C(=O)O)cc1	.	?	.	79µM	.
COc1ccc(/C=C2\SC(=S)N(CCCC(=O)Nc3ccc(C(=O)O)cc3)C2=O)cc1OC	.	?	.	/	50.1µM
CSc1ccc(N/N=C(/C#N)S(=O)(=O)C(C)(C)C)cc1	.	.[11.4 µM]	?	50µM	?
Cc1ccc(NC(=S)c2nc3ccccc3s2)cc1	.	?	?	22µM	8.9µM
COc1cc(/C=N\NC(=O)CNC(=O)C2COc3ccccc3O2)ccc1O (stereo unspecified)	.	.	.	.	.
Cc1cc2c(c(=O)o1)C1O[C@](c3ccsc3)(Cc3cc(C#N)ccc31)O2	/	/	/	.[2.33 µM]	?
O=C(Nc1ccc(S(=O)(=O)NC2=NCCCCC2)cc1)c1cccc(S(=O)(=O)N2CCOCC2)c1	.	.	.	/	/
